Laboratory results published in PubChem BioAssay AID1220 (Sanford-Burnham Center for Chemical Genomics, 2008).
Out of some 190,000 compounds screened, about 1,300 (0.68%) were called active. For the sample, actives were picked, then their nearest neighbours and some compounds at random. A number with no mark means an inactive call. Cut-off read from the data, not from the text of the source: active = inhibition above about 50%; inactive = the rest.

Each compound was assayed against Mannose-6-phosphate isomerase (Homo sapiens) (UniProt P34949) (assay: MPI inhibition at elevated mannose 6-phosphate – biochemical, fluorescence intensity, high mannose 6-phosphate, primary screen (AID 1220)). Conditions: recombinant PMI enzyme, coupled fluorescence intensity; at 20 µM; active compounds read high.
Chain of Mannose-6-phosphate isomerase (Homo sapiens) (P34949 whole entry, looked up): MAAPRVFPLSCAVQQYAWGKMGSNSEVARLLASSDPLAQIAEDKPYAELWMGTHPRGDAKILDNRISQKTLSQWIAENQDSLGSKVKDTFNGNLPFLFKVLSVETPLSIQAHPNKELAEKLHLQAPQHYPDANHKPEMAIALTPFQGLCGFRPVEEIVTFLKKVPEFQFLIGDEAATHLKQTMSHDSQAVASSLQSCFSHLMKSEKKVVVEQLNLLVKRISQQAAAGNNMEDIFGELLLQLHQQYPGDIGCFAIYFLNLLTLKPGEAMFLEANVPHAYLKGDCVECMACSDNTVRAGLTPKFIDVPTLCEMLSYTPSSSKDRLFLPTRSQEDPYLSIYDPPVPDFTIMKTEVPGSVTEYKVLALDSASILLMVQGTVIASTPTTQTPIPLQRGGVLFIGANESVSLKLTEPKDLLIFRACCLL

Compound	inhibition
CC(/C=N/NC(=O)c1cc(-c2ccncc2)nc2ccccc12)=C\c1ccco1	11.8%
O=C(COc1ccccc1)N(Cc1cc2ccccc2[nH]c1=O)CC1CCCO1 (stereo not drawn)	0.7%
O=C(O)/C(=C\c1ccccc1Cl)c1ccc(S(=O)(=O)N2CCCCC2)s1	-23%
C#CCOC(=O)Nc1cccn(Cc2c(Cl)cccc2Cl)c1=O	-71%
COc1ccc(/C(C)=N/NC(=O)C2CC2)cc1	-2.9%
Cc1ccc(NC(=S)Nc2cccc3cnccc23)c(C)c1	25.7%
Cc1cccnc1CCNC(=O)CCc1nnc(CCc2ccccc2)o1	17.7%
Cc1cc(C)c(S(=O)(=O)Nc2cccc3nsnc23)c(C)c1	19.4%
COc1ccc(C(=O)Nc2nc3ccc(S(C)(=O)=O)cc3s2)cc1OC	7.7%
CN(c1ccc(OCC(=O)Nc2nc(-c3ccccc3)cs2)cc1)S(=O)(=O)c1ccc(F)cc1	8.4%
Cc1cc(=O)[nH]c(N/N=C/c2ccc([N+](=O)[O-])cc2)n1	-4.6%
CCOC(=O)/C(C#N)=C\c1cc(OC)c(OC)cc1[N+](=O)[O-]	69.6% (active)
CC(CC(C)C(=O)Nc1ccccc1C(C)(C)C)C(=O)O (stereo not drawn)	-12.3%
COc1ccc(CN2CCN(Cc3csc(C(C)=O)c3)CC2CCO)c(C)c1C (stereo not drawn)	-1.9%
COCCNC(=O)NC(=O)CN1CCCc2ccccc21	6.7%
Cc1ccc(NC(=O)CN2CCN(CCN=CC3=C(O)CC(C)(C)CC3=O)CC2)cc1	-3.9%
Nc1ccc2c(c1)C/C(=C/c1ccco1)C2=O	-39.6%
OCc1ccnc2c(O)cccc12	59.6% (active)
CCn1c(C)c(C(C)=O)c(N2CCN(c3ccc(OC)cc3)CC2)nc1=S	50.3% (active)
COc1ccc2ccccc2c1C(=O)/C=C\c1ccoc1	50% (active)
CCC1CCCCN1CCNC(=O)C1CCN(S(=O)(=O)c2c(C)noc2C)CC1 (stereo not drawn)	1.5%
CC(C)COCc1ccc(O)c2ncccc12	14.9%
COc1ccc(NC(=O)Nc2ccc(N3CCOCC3)c3nonc23)c(OC)c1	55.8% (active)
CCC1CCCCN1C(=O)c1sc2ncnc(N(CC)CC)c2c1C (stereo not drawn)	-1.9%
CC1CCCCC1NCc1cccc([N+](=O)[O-])c1 (stereo not drawn)	2.2%
Oc1c(Br)cc(Cl)cc1C=Nc1ccc(N2CCOCC2)cc1	51.8% (active)
Cc1ccccc1NC(=S)NC12CN3CN(CN(C3)C1)C2	1.3%
CC(C)Cn1nc(NC(=O)C2CCCO2)c2cc3ccccc3nc21 (stereo not drawn)	6.4%
